Each structure is given as a SMILES string.

In the assay the test system is HFF. Briefly: cell viability relative to DMSO control; higher = less cytotoxic. To be noted: 1 µM; 72 h. As for the experimental part: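 Single-dose cytotoxicity screen of the MMV Pandemic Response Box at 1 uM on human foreskin fibroblasts (HFF), 72 h at 37 C. Viability measured by MTT (OD 550 nm) and normalised to the DMSO control (% survival).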
The cell viability is the share of living cells, or the viability signal relative to a control. The compound `O=C1C=C(c2ccccc2)S(=O)(=O)c2ccccc21` yielded a cell viability of 67.5%.
The figure for `CCn1cc(C(=O)O)c(=O)c2cc(F)c(N3CCNC(C)C3)c(F)c21` (stereo not given) is 71.2%; for `Nc1nc(C(F)(F)F)cc2c1[nH]c(=O)n2Cc1ccccc1` it is 65%.
The figure for `CC(=O)N1c2ccccc2NC2=C(C(=O)CC(C)(C)C2)C1c1ccc(OCc2ccccc2)cc1` (stereo not given) is 70.4%; for `Cc1cc(C)n(O)c(=O)c1` it is 68.5%; for `O=C(CCc1ccc2c(c1)OCO2)NCc1ccc(-c2ccccc2F)cc1` it is 65.7%.
The result for `CN(C)[C@@H]1C(=O)C(C(N)=O)=C(O)[C@@]2(O)C(=O)C3=C(O)c4c(O)c(NC(=O)CN5CCCC5)cc(F)c4C[C@H]3C[C@@H]12` reads 66%; that for `c1cnc(NCc2ccc(CNc3ncccn3)cc2)nc1`, 67.2%.
Compound `CCc1nc2ccc(Cl)cn2c1C(=O)NCc1ccc(N2CCC(c3ccc(OC(F)(F)F)cc3)CC2)cc1` showed a cell viability of 63.2%.
The figure for `NC[C@H]1OB(O)c2c(OCCCO)cccc21` is 69.9%; for `O=c1ccc2ncc(=O)n3c2n1CC3CN1CCC(NCc2cc3c(cn2)OCCC3)CC1` (stereo not given) it is 60%; for `O=C(/C=C\n1cnc(-c2cc(C(F)(F)F)cc(C(F)(F)F)c2)n1)NNc1ccccn1` it is 62%.
`CSc1ccc2c(c1)C(N1CCN(C)CC1)Cc1ccccc1S2` (stereo not given) showed a cell viability of 65%.
`CCC(C)NCC(O)Cn1c2ccc(Cl)cc2c2cc(Cl)ccc21` (stereo not given) had a cell viability of 68.3%.
The result for `Nc1cccc(-c2nc(N)nc(NC3Cc4ccccc4C3)n2)c1` reads 68.2%; that for `O=C(N[C@H](Cc1cccc2ccccc12)C(=O)NCCc1c[nH]cn1)C1Cc2ccccc2C1`, 62.3%; that for `O=c1nc(N2CCN(CC3CCCCC3)CC2)sc2c([N+](=O)[O-])cc(C(F)(F)F)cc12`, 57.6%.
The figure for `CCc1nc(N)nc(N)c1C#CCc1ccccc1` is 69.3%; for `CCOC(=O)/C=C/[C@H](C[C@@H]1CCNC1=O)NC(=O)[C@@H](CC(=O)[C@@H](NC(=O)c1cc(C)on1)C(C)C)Cc1ccc(F)cc1` it is 73.2%.
In turn, `Cc1ccc(N2CCC(CCOc3ccc(S(C)(=O)=O)cc3)CC2)nn1` showed a cell viability of 68.1%.
The result for `CCOc1ccc(C(=O)NCCc2ccccc2)cc1` reads 63.9%; that for `NCC(=O)Nc1ccc(-n2nc(C(F)(F)F)cc2-c2ccc3c(ccc4ccccc43)c2)cc1`, 80.7%; that for `C(=C\c1nc2ccccc2[nH]1)/c1ccc2c(c1)OCO2`, 63.4%.
The figure for `C[C@@H](NC(=O)c1cccc(-c2cnc(-c3cc4ccccc4cn3)[nH]2)c1)c1ccc(F)cc1` is 74.3%; for `CC(C)(C)c1cc(CCC(=O)N2CCC2)cc(C(C)(C)C)c1O` it is 72.6%.
The figure for `O=C(NCc1ncc(C(F)(F)F)cc1Cl)c1c(Cl)cccc1Cl` is 74.8%; for `CCN(CC)CCCC(C)Nc1ccnc2cc(Cl)ccc12` (stereo not given) it is 66.4%; for `CC(C)(C)NC(=O)[C@@H]1C[C@@H]2CCCC[C@@H]2CN1C[C@@H](O)[C@H](Cc1ccccc1)NC(=O)[C@H](CC(N)=O)NC(=O)c1ccc2ccccc2n1` it is 78.9%.
For `CC1CCc2c(N3CCC(O)CC3)c(F)cc3c(=O)c(C(=O)O)cn1c23` (stereo not given), the cell viability was determined as 59.7%.
`O=S(=O)(Nc1ccccc1)c1ccc(NC(=S)Nc2ccccc2)cc1` registered a cell viability of 66.2%.
`CCCCSc1nc(N)c2[nH]c(=O)c(=O)n(Cc3ccccc3)c2n1` showed a cell viability of 67.5%.
The figure for `O=C(Cn1cnc2ccccc2c1=O)Nc1ccccc1` is 62.8%.
The result for `Nc1nc(=O)c(Br)c(-c2ccccc2)[nH]1` reads 64.9%; that for `CC1CN(c2ncnc3c2c(-c2ccccc2)cn3-c2ccc(F)cc2)CC(C)O1` (stereo not given), 75.3%.
The result for `CC[C@@]1(O)C(=O)OCc2c1cc1n(c2=O)Cc2cc3c(CN(C)C)c(O)ccc3nc2-1` reads 50.1%; that for `O=S(=O)(Nc1ccc(-n2cccc2)cc1)c1ccc(Cl)c(Cl)c1`, 64.5%; that for `COc1ccc2c(c1)cc(CNC(=O)c1cc3ccccc3o1)n2CC(=O)O`, 62.5%.
On to `Cc1[nH]c2ccccc2c1CC(=O)N[C@@H](Cc1ccccc1)C(=O)N(C)c1ccccc1`, for which the cell viability was found to be 69.6%.
The result for `Cc1cc(O)c2c(c1)C(=O)c1c(I)c(O)c(I)c(O)c1C2=O` reads 71.9%.
In turn, `CC(C)N(c1cc(-c2ccccc2)sc1C(=O)O)C(=O)[C@H]1CC[C@H](C)CC1` displayed a cell viability of 67.5%.

Values taken from the supplement of paper PMC10941209.
